Data as given in ChEMBL document CHEMBL3988442, “University of Dundee, Small-Polar-MMV Screening Library” (2021).
For some of these results: Measured potencies and affinities stand elsewhere.

Experiments:
Design in all cases: scale not given: direction of the effect not stated beside the values
[1] = target: Protein translocase subunit SecA (Escherichia coli (strain K12)) (UniProt P10408); assay: Assay to Identify E. coli SecA ATPase Inhibitors; type: functional; details: 30 µM
[2] = target: T1, Ubiquitin-activating enzyme e1, putative (Leishmania donovani (strain BPK282A1)) (UniProt E9BSI1); assay: Leishmania donovani Ubiquitin Activating Enzyme (LdE1); type: functional; details: 30 µM
T1 sequence (whole entry): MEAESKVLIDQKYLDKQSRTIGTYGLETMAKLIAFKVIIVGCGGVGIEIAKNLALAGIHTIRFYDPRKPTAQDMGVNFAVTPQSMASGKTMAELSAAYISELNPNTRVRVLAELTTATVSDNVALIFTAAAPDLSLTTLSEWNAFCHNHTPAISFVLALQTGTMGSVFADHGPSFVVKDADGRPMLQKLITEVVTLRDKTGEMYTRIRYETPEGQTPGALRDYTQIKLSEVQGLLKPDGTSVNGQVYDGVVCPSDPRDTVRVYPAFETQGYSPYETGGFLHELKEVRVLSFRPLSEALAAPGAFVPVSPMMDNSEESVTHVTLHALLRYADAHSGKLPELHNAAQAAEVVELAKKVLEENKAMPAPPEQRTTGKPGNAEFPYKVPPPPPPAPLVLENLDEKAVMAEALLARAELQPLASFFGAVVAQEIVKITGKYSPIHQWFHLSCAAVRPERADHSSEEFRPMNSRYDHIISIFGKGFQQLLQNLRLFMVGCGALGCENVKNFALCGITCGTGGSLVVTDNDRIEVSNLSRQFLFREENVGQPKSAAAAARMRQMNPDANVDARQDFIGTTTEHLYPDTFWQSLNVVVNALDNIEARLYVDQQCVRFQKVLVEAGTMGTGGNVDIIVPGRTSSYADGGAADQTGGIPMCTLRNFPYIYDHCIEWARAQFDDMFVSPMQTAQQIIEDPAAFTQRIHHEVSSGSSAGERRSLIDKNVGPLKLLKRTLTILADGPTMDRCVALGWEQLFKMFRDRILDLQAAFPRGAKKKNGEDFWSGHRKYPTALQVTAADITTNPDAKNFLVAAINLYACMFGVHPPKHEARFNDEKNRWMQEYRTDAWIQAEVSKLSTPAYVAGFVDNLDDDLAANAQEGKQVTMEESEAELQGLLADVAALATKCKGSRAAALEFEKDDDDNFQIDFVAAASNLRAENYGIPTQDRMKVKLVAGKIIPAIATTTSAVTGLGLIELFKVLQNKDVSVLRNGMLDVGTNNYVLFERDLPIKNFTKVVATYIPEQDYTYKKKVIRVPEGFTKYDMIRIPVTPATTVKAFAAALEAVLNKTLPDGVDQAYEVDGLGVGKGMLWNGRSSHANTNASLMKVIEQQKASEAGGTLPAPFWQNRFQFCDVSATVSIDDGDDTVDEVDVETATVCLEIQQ

[3] = target: AMP-activated protein kinase, AMPK (Homo sapiens) (UniProt P54646+O43741+P54619+Q9UGJ0+Q9Y478+Q13131+Q9UGI9); assay: AMP-dependent Kinase enzyme assay. An in vitro enzyme assay that detects ADP turnover that is directly proportional to AMPK activity. This uses naive AMPK that is activated during the assay with MK-8722; type: functional; details: 30 µM
[4] = target: Sialic acid-binding Ig-like lectin 9 (Homo sapiens) (UniProt Q9Y336); assay: Hs-Siglec9 ALPHAscreen SOP 20170721; details: 10 µM
Trypanosoma cruzi = assay: Trypanosoma cruzi phosphomannomutase and mannose-1-phosphate guanylyltransferase assay; type: functional; details: 10 µM
[5] = target: T2, Arginase-2, mitochondrial (Homo sapiens) (UniProt P78540); assay: in vitro enzyme assay to detect the production of urea directly proportional to the activity of Arginase II; type: functional; details: 33.3 µM; also: in the data most compounds retested in dose-response had high values
T2 sequence (whole entry): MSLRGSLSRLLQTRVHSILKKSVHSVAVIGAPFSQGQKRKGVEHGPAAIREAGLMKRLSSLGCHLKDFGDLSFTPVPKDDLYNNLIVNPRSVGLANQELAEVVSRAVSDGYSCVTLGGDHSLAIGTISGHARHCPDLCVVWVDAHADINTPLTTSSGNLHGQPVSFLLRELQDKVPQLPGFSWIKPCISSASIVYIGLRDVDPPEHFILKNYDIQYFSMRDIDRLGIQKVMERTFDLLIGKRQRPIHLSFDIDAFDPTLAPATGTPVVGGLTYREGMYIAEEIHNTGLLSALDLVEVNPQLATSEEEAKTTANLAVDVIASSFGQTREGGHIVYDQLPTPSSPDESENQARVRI

[6] = target: T3, Proteasome subunit beta (Trypanosoma cruzi) (UniProt O96673); assay: Trypanosoma cruzi proteasome chymotrypsin-like activity (TcProtChymo) assay.; also: in the data most compounds retested in dose-response had high values; type: functional; details: 9.37 µM
T3 sequence (whole entry): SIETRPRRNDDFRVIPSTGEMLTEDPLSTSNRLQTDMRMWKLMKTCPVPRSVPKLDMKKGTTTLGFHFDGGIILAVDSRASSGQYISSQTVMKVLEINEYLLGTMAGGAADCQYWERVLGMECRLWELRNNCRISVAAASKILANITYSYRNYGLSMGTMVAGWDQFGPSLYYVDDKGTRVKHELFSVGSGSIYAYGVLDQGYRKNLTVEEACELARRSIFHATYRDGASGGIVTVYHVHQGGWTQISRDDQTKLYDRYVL

Homo sapiens = organism: Homo sapiens; assay: To identify inhibition of the IFN signalling (Jak-Stat) pathway via expression of an eGFP reporter gene under the control of an IFN-stimulated response element (ISRE) containing MxA promoter.; type: functional; details: 30 µM
[7] = target: T4, Tyrosyl-tRNA synthetase, putative (Trypanosoma cruzi (strain CL Brener)) (UniProt Q4DSP6); assay: Trypanosoma cruzi tyrosyl tRNA synthetase (TcYRS) _High Tyrosine SOP; type: functional; details: 30 µM; also: in the data most compounds retested in dose-response had high values
T4 sequence (whole entry): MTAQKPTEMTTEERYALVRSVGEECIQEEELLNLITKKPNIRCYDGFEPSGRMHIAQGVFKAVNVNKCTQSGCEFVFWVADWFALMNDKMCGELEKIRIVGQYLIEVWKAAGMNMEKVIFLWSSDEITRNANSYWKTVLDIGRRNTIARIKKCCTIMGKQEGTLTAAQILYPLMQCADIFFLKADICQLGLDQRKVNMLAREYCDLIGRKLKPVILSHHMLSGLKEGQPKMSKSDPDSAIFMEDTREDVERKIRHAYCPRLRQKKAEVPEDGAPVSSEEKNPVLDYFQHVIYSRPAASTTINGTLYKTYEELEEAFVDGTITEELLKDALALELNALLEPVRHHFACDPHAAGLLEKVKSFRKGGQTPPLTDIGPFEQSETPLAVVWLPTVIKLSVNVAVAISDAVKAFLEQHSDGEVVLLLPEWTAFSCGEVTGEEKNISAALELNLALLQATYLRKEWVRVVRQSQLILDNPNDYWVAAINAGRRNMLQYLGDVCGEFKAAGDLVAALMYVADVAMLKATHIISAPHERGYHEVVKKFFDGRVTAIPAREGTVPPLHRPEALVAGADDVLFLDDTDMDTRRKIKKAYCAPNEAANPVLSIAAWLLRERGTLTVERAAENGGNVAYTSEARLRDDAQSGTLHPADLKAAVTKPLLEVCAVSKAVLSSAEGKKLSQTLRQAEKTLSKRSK

[8] = target: T4, Tyrosyl-tRNA synthetase, putative (Trypanosoma cruzi (strain CL Brener)); assay: Trypanosoma cruzi tyrosyl tRNA synthetase (TcYRS) SOP; type: functional; details: 30 µM
[9] = target: Chromo domain-containing protein 1 (Saccharomyces cerevisiae (strain ATCC 204508 / S288c) (Baker's yeast)) (UniProt P32657); assay: ScCHD-1 Enzyme Inhibition Assay; type: functional; details: 30 µM; also: in the data most compounds retested in dose-response had high values
Chain of Chromo domain-containing protein 1 (Saccharomyces cerevisiae (strain ATCC 204508 / S288c) (Baker's yeast)) (P32657 whole entry, the tested form may be a part): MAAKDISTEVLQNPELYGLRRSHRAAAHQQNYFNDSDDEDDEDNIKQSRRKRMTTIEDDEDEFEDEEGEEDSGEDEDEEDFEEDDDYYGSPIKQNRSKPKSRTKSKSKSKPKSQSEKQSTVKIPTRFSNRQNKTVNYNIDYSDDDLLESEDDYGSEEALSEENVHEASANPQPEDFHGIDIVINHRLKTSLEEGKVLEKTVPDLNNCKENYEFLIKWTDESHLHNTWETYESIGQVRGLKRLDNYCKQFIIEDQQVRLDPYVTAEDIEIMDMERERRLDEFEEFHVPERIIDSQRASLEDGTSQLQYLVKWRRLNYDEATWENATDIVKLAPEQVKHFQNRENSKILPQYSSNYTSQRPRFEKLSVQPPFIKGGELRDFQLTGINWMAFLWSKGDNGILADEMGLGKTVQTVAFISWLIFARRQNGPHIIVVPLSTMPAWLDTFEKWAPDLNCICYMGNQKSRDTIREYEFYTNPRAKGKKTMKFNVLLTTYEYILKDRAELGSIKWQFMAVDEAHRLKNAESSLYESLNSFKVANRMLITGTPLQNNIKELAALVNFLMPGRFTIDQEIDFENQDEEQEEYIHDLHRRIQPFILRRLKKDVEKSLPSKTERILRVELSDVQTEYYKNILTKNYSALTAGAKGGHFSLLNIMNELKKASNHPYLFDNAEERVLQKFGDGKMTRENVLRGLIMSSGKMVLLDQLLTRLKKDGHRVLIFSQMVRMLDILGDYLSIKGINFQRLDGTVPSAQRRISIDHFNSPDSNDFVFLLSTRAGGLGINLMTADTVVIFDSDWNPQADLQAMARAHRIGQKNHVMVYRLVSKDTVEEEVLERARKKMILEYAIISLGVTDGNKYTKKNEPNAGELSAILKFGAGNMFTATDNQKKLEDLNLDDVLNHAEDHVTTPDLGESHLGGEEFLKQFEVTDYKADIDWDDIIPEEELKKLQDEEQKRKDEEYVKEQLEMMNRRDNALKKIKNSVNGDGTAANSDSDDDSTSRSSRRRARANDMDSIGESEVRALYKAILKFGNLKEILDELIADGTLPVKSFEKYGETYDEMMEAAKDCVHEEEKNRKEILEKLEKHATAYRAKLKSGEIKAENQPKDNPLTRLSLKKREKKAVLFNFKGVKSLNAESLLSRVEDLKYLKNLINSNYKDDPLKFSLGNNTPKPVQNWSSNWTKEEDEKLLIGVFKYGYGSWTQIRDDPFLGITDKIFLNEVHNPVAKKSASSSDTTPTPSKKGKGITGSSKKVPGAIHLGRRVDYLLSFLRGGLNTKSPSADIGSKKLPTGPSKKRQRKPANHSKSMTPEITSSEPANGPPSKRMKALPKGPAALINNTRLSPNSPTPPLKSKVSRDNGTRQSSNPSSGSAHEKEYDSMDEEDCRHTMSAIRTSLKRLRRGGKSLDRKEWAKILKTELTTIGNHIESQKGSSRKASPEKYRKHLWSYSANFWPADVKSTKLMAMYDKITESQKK

Chain of Protein translocase subunit SecA (Escherichia coli (strain K12)) (P10408 whole entry): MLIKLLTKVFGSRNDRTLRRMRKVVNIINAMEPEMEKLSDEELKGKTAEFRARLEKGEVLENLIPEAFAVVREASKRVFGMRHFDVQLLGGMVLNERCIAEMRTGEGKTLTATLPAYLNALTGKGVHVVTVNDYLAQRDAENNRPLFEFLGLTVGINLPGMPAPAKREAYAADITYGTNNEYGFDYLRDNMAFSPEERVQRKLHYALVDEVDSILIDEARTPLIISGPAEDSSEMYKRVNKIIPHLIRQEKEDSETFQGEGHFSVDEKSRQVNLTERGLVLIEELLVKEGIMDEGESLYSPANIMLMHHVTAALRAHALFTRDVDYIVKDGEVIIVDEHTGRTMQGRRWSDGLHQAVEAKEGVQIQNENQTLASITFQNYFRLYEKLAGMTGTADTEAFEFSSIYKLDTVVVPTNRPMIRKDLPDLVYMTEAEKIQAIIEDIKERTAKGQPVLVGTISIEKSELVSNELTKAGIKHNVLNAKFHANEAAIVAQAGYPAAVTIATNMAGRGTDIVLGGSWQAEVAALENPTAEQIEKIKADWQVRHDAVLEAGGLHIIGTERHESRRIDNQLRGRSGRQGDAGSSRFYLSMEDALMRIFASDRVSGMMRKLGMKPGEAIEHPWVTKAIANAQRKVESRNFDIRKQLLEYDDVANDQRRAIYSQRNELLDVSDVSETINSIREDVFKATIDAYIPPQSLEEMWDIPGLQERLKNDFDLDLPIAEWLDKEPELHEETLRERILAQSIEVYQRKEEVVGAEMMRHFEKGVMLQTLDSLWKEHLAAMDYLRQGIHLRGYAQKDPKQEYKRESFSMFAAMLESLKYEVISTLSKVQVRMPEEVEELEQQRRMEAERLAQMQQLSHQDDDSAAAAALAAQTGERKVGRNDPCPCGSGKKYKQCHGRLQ
Chain of Sialic acid-binding Ig-like lectin 9 (Homo sapiens) (Q9Y336 whole entry): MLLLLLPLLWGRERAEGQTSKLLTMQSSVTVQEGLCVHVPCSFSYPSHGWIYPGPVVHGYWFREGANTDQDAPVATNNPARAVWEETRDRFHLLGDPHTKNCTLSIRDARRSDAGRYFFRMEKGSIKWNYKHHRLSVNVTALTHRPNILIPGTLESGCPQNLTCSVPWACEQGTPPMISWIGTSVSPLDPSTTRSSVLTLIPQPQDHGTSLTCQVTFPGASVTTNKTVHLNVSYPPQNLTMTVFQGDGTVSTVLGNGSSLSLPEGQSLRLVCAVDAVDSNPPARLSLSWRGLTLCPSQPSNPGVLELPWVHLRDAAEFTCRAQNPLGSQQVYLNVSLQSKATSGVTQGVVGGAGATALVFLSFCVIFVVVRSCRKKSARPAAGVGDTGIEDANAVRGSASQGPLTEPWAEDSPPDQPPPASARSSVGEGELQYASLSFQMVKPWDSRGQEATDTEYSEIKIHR

Structure (SMILES) | Percent Effect [1] | Percent Effect [2] | Percent Effect [3] | Percent Effect [4] | Percent Effect (Trypanosoma cruzi) | Percent Effect [5] | Percent Effect [6] | Percent Effect (Homo sapiens) | Percent Effect [7] | Percent Effect [8] | Percent Effect [9]
CCc1noc(C)c1C(=O)N1CCCC1Cn1nc(C)cc1C (stereo unspecified) | -3.14% | 5.26% | -1.52% | -4.06% | 2.71% | 1.8% | -3.47% | -20.2% | 4.43% | 13.6% | -6.42%
NC(=O)COc1cccc(C(=O)Nc2cnc3n2CCCC3)c1 | -4.34% | 6.94% | -7.99% | 1.81% | -1.26% | 6.18% | 10.7% | -0.649% | 8.42% | 15.4% | -3.57%
COCC1CCN(C(=O)c2cccc(S(=O)(=O)NCC3(C)COC3)c2)C1 (stereo unspecified) | -8.36% | 5.41% | 0.667% | 24.4% | 1.07% | 3.23% | 1.63% | 9.82% | 6.45% | 13.6% | -4.61%
CC(C)C(=O)NCc1cccc(N2CCCCC2=O)c1 | -6.2% | 18.2% | -3.27% | -10.4% | 5.78% | 1.05% | 11.7% | 0.702% | 3.81% | 21.2% | -12.3%
Cn1cc(S(=O)(=O)N2CCCC2CC(=O)c2cccs2)cn1 (stereo unspecified) | 2.62% | 0% | 0.659% | -5.21% | -5.79% | 1.43% | 14.8% | 11.2% | 2.65% | 4.88% | -3.57%
CCC(CC)c1cc(CNC(=O)N2CCCC(N(C)C)C2)on1 (stereo unspecified) | -3.85% | 8.11% | -7.08% | 17.6% | 6.55% | 0.248% | 12.8% | 7.88% | 6.45% | 13.6% | -6.35%
CCOCC1CN(C(=O)c2ccncc2)Cc2nn(C)cc21 (stereo unspecified) | 2.34% | 16% | -4.74% | 2.25% | 0.193% | -51.1% | 9.23% | -2.51% | 6.25% | 22.5% | -3.97%
CC(C)Oc1ncccc1CNC(=O)N1CCC1c1ccccc1 (stereo unspecified) | -7.94% | 13.2% | -8.45% | 2.16% | 11.3% | -0.766% | 9.69% | 23.3% | 7.35% | 17.1% | -12%
Cc1cccc2c1cnn2CCCNC(=O)CCCC(=O)O | -1.56% | 5.2% | 4.98% | 7.89% | 4.42% | -112% | 0% | 2.46% | 4.3% | 16.1% | -2.54%
CC(C)(C)c1n[nH]cc1CN1CCc2nc3ccsc3c(=O)n2CC1 | -2.34% | 25.7% | 7.24% | -3.97% | 2.96% | -7.19% | 18.7% | 43.3% | -1.07% | 3.9% | -5.96%
Cc1cnn(C2CCCN(C(=O)c3cc(C)sc3C)C2)c1 (stereo unspecified) | 2.61% | 7.89% | 4.46% | -9.37% | -4.97% | 1.18% | 18.7% | -4.44% | 5.32% | 7.79% | -5.57%
